# Screening results: PubChem BioAssay, National Center for Advancing Translational Sciences (NCATS)
# TDP1 block: blocks human tyrosyl-DNA phosphodiesterase 1; AID 485290; recombinant TDP1, AlphaScreen DNA substrate cleavage; Q9NUW8; 0.28% of 350,000 active; Potency, µM (top dose mostly 130 µM), for the others: at the top dose activity change, negative = inhibition, actives largely listed as inhibitors; also: potency is read from the fitted curve at half-maximal effect; nearly all actives have a fitted effect of over 40% in size
#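 AlphaScreen read-out: signal falls as enzyme removes the 3' tyrosine-FITC from a 5'-biotinylated DNA oligo (15 nM, 5 min, RT). Enzyme was E. coli-made recombinant Tdp1 at 1 nM, exposed to compound for 15 min beforehand; beads 10 ug/ml, 10 min.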
# WRN inhibitor: inhibitors of human WRN helicase | WRN helicase unwinding, fluorescent forked duplex, kinetic | 0.46% of 360,000 active | Potency, µM (series often up to 114 µM), without a hit: at the highest dose activity change, negative = inhibition, most hits filed as inhibitors | Q14191 | AID 651768; also: potency is read from the fitted curve at half-maximal effect; nearly all actives have a fitted effect of over 55% in size
#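 Fluorescence dequenching readout, ex 525 nm/em 598 nm, kinetic mode: forked duplex DNA (100 nM final) with adjacent fluorophore and quencher unwound by WRN (20 nM final) with 2 mM ATP. Compound preincubation 15 min, room temperature.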
# Tb PGK inh: inhibitors of T. brucei phosphoglycerate kinase | PGK/GAPDH coupled, Kinase-Glo luminescence, 60 min | P07378 | 0.043% of 380,000 active | Potency, µM (top dose mostly 57.5 µM), for inactives: at the top dose activity change, negative = inhibition, actives largely listed as inhibitors | AID 602233; also: potency is read from the fitted curve at half-maximal effect; nearly all actives have a fitted effect of over 60% in size
#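 Luminescent ATP detection (Kinase-Glo Plus) follows a 60-minute room-temperature incubation, with wells lacking PGK as controls. Buffer: 100 mM TEA (pH 7.6), 5 mM MgCl2, 0.01% Tween-20. Coupling enzyme GAPDH (100 nM final) supplies unstable 1,3-BPG in-well.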
# PI5P4Ka inh: inhibitors of human PI5P4K alpha; P48426; PI5P4Kalpha enzyme, ADP-Glo luminescence, 60 min; hits give low values; max response, %; 1.2% of 330,000 active; active = max response of -50% or lower; inconclusive = between -30% and -50%; inactive = -30% or higher; also: value at the top dose of about 77 µM
#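 Single end-point luminescence (ADP-Glo) quantified ADP from PI5P4Kalpha turnover; ATP 5 microM final, 1 h at RT, 0.1% CHAPS and 0.28 mM EGTA in HEPES pH 7.4.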
# FEN1 inhibitor: blocks human flap endonuclease 1. P39748. Recombinant FEN1 flap cleavage, fluorescence, 15 min. Potency, µM (highest dose often 114 µM), without a hit: at the highest dose activity change, negative = inhibition, hits mostly inhibitors. 0.35% of 390,000 active. AID 588795; also: potency is read from the fitted curve at half-maximal effect; nearly all actives have a fitted effect of over 65% in size
# Target sequence (P39748 whole entry, looked up): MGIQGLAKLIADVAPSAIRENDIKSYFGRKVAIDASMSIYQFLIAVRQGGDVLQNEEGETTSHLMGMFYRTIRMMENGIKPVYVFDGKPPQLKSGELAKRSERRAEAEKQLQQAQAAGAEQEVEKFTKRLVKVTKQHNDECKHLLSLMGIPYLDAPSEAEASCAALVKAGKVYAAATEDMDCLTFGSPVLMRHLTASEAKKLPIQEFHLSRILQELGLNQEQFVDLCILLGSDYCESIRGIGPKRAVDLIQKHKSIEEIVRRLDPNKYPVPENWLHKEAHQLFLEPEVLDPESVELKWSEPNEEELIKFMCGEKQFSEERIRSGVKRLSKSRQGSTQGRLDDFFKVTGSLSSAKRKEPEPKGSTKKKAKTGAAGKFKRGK
#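 Concentration–response screening of FEN1 (10 nM): 15 min compound preincubation at room temperature, reaction started with 50 nM substrate and read at 0 and 15 min. Corrected, normalized data were fitted by a four-parameter Hill equation.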
# Tb PFK block: inhibitors of T. brucei phosphofructokinase; T. brucei PFK, ADP-Glo luminescence; Potency, µM (top dose mostly 57.5 µM), inactives show top-dose activity, negative = inhibition, usual class: inhibitors; 0.17% of 330,000 active;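 also: potency is read from the fitted curve at half-maximal effect; 0% = uninhibited 1x PFK enzyme wells and -100% = no-enzyme wells; nearly all actives have a fitted effect of over 60% in size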
#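 Luminescent ADP detection (ADP-Glo, two-step: ATP depletion then ADP-to-ATP conversion for luciferase) reported PFK activity after 45 min room-temperature reaction of 1.25 nM enzyme with 0.5 mM F6P and 0.1 mM ATP at pH 8.0.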
# * = called active by the depositor; i = inactive; ? = inconclusive; . = not tested or not shown; [ ] = another dose, or the depositor's remark. Most compounds without a hit are left out; they make up all but 1.5% or so of the library. Unless noted, calls follow the shape of the dose curve; as a rule, active = well fitted curve in the direction sought with a large enough effect; inconclusive = small, poorly fitted or top-dose-only effect, or another doubt; inactive = no such curve, though single readings can be large; an effect the other way counts as inactive or inconclusive. Unless noted, % is scaled to controls: 0 for no effect and ±100 for the full control effect.
SMILES,TDP1 block,WRN inhibitor,Tb PGK inh,PI5P4Ka inh,FEN1 inhibitor,Tb PFK block
Cc1ccccc1-n1c(C)cc(/C=N/Nc2ccc([N+](=O)[O-])cn2)c1C,7%,-3%,i,-4,11%,0%
COc1ccc(O)c(C(=O)C2c3ccccc3C(=O)N2c2ccc(C)cc2)c1 (centres undefined),9%,50µM*,-5%,-4,-6%,?
CC[C@H](C)[C@H](N)C(=O)N[C@H]1CCC(=O)NCC(C(=O)N[C@@H](Cc2ccc(O)cc2)C(=O)N[C@@H](CCCNC(=N)N)C(=O)N[C@@H](CC(C)C)C(=O)N[C@@H](CCCNC(=N)N)C(=O)N[C@@H](Cc2ccc(O)cc2)C(N)=O)NC(=O)[C@@H]2CCCN2C(=O)[C@@H](NC(=O)[C@@H](N)[C@@H](C)CC)CCC(=O)NCC(C(=O)N[C@@H](Cc2ccc(O)cc2)C(=O)N[C@@H](CCCNC(=N)N)C(=O)N[C@@H](CC(C)C)C(=O)N[C@@H](CCCNC(=N)N)C(=O)N[C@@H](Cc2ccc(O)cc2)C(N)=O)NC(=O)[C@@H]2CCCN2C1=O (some centres undefined),12%,.,.,.,.,.
O=C1CCCC2=C1C(c1ccc(Br)cc1)c1c([nH]c(=S)[nH]c1=O)N2 (centres undefined),5%,-3%,1%,-75*,7%,-13%
CCOC(=O)Cc1[nH]nc2c1C(C1C=CCCC1)C(C#N)=C(N)O2 (centres undefined),-10%,-18%,?,-51*,8%,-29%
CC(C)=CCc1c(O)c(CC=C(C)C)c2c(c1O)C(=O)CC(c1ccc(O)cc1)O2 (centres undefined),1%,-15%,i,-29,?,-6%
CCn1c(SCc2nc3sc(C(=O)O)c(C)c3c(=O)[nH]2)nnc1-c1ccc(Cl)cc1,0%,-18%,-3%,-56*,-7%,3%
Cc1cc[n+](C2CCCCC2)c2ccccc12,.,.,.,.,3%,.
NC(=S)N/N=C/c1ccc(-c2ccc([N+](=O)[O-])cc2)o1,6%,-4%,-12%,-56*,0%,-1%
OCC1OC(Oc2cccc3ccccc23)C(O)C(O)C1O (centres undefined),.,-1%[57.1 µM],-3%,-7,1%,1%
Cc1cncn1CCc1nc2c3ccccc3nc(SCC(=O)Nc3cccc(Cl)c3)n2n1,13%,21%,i,1,4%,0%
CCN(C(=O)CSc1nc2cc(C(=O)O)ccc2c(=O)n1Cc1ccccc1)c1ccccc1,.,-1%,-2%,-53*,0%,-2%
COc1ccc(-c2nnc(SCC(=O)Nc3ccc(C(C)=O)cc3)nc2-c2ccc(OC)cc2)cc1,4%,.,-9%,.,5%,.
Cc1nc(Nc2cccc(C(F)(F)F)c2)nc2c1C(=O)CC(C)C2 (centres undefined),6%,-3%,-10%,0,11%,-2%
CCC(=O)Nc1ccc2ccccc2c1,-2%,-3%,-10%,4,7%,0%
O=C(N/N=C/C(Cl)=C/c1ccc([N+](=O)[O-])cc1)C(=O)Nc1ccccc1C(=O)O,?,?,?,-50*,?,6%
Cc1ccc(/C=C2/SC(=S)N(c3ccc(S(=O)(=O)Nc4nccs4)cc3)C2=O)cc1,.,?,-13%,-68*,?,0%
C=CCn1c(SCC(=O)Nc2sc3c(c2C#N)CCC(C)C3)nc2cc(C(=O)O)ccc2c1=O (centres undefined),45µM*,?,?,-53*,?,-1%
O=[N+]([O-])c1ccc(-c2c[nH]c(=S)[nH]2)cc1,0%,-9%[11.6 µM],-15%,-77*,-5%,-2%
Cc1ccc(S(=O)(=O)Nc2ccc(=O)n(Cc3ccc(Cl)c(Cl)c3)c2)cc1,8%,-10%,-1%,-28,-16%,?
COc1ccc(N=c2ssnc2Cl)cc1,8%,?,-3%,-83*,-5%,?
CCCCCCCCSc1nnc2[nH]c(=O)cc(N)n12,4%,?,i,-50*,21%,-6%
O=C(O)CCCCCN1C(=O)c2ccc(C(=O)O)cc2C1=O,0%,-2%,i,.,12%,2%
CCN(CC)S(=O)(=O)c1ccc(/C=C/C(=O)OCC(=O)NCc2ccco2)cc1,.,?,-17%,-57*,-5%,?
CC1CCCCC1Nc1nc2ccc(Cl)cc2n2cnnc12 (centres undefined),.,-3%[57.1 µM],1%,-2,-25%,1%
CCOC(=O)c1c(C)[nH]c(C)c1C(=O)COc1ncnc2ccccc12,0%,-34%,4%,-55*,-6%,3%
CCN1C(=O)[C@H]2[C@@H](c3ccc(-c4ccc(Cl)c(Cl)c4)c(OC)c3)N[C@@](C)(C(=O)OC)[C@H]2C1=O,-5%,8%,-11%,-60*,-4%,0%
